Measured values published in PubChem BioAssay (Tox21).
Calls of active or inactive are those of the source. Calls follow the shape of the dose curve; as a rule, active = well fitted curve in the direction sought with a large enough effect in the repeat runs; inconclusive = weak or mixed curves; inactive = flat fitted curve, though single readings scatter.

Assay: qHTS assay to test for compound auto fluorescence at 590 nm (red) in HepG2 cell free culture (AID 720684)
Details: cell-free medium autofluorescence, red 540/590 nm; series mostly up to 91.3 µM
Text: U.S. Tox21 Program National Center for Advancing Translational Sciences [NCATS] NIH Chemical Genomics Center [NCGC] U.S. Environmental Protection Agency [EPA] National Institutes of Environmental Health Sciences [NIEHS] National Toxicology Program [NTP] U.S. Food and Drug Administration [FDA] Tox21 Assay Overview: Compound auto fluorescence often interferes with screening of the compound library against various biological targets and signaling pathways. Some of these compounds may have fluorophoric properties. Such properties may interfere with the assay outputs resulting in false positives and/or negatives. To decrease such complications and ensure the compound activities are relevant in terms of biological response, the Tox21 10K compound library was screened for auto fluorescence. From the fluorophores used as reporter signals in our screening assays, the auto fluorescence equivalencies of compounds against three fluorophores have been evaluated: Triamterene, Fluorescein and Rose Bengal sodium for blue, green and red fluorescence, respectively. The fluorescence intensities were measured using Excitation/Emission wavelengths at 405/460nm, 485/535nm and 540/590nm for blue, green and red labels, respectively. This assay includes the red fluorescence data.
Tox21 Assay Protocol Summary: 5 uL of culture medium (MEM containing 10% FBS) per well was dispensed into black wall/clear bottom 1536-well plates using a Multidrop Combi Dispenser (ThermoFisher Scientific, Waltham, MA). After 23 nL compound or DMSO vehicle was transferred into assay plate by a pintool work station (Kalypsys, San Diego, CA), fluorescence intensities in the assay plates were measured by an Envision (PerkinElmer, Shelton, CT) plate reader using three labels for measuring blue, green and red fluorescence at […] 460, 535 and 590nm respectively.

| Compound | outcome |
| --- | --- |
| [N-]=[N+]=[N-] | inactive |
| COCCl | inactive |
| O=Cc1cccc(Oc2ccccc2)c1 | inactive |
| O=c1[nH]c2ccccc2c(=O)o1 | inactive |
| ClCc1cccnc1 | inactive |
| O=NN1CCCC1 | inactive |
| Oc1ccccc1Cl | inactive |
| C#CCN(C)[C@H](C)Cc1ccccc1 | inactive |
| Clc1cccc(Cl)c1Cl | inactive |
| Cc1ccc(N)cc1Cl | inactive |
| Cn1cc(-c2ccccc2)c(=O)c(-c2cccc(C(F)(F)F)c2)c1 | inactive |
| CCOP(OCC)OCC | inactive |
| COC(=O)c1ccccc1C(=O)OC | inactive |
| COP(N)(=O)SC (stereo not given) | inactive |
| O=c1[nH]c(=O)[nH]c(=O)[nH]1 | inactive |
| CCN(CC)c1ccccc1 | inactive |
| Clc1ccccc1Cl | inactive |
| CON(C)C(=O)Nc1ccc(Cl)c(Cl)c1 | inactive |
| CCc1cccc(C)c1N(C(=O)CCl)C(C)COC (stereo not given) | inactive |
| CCC(C)(CC)c1cc(NC(=O)c2c(OC)cccc2OC)on1 | inactive |

| Compound | outcome |
| --- | --- |
| CC(Oc1ccc(Cl)cc1Cl)C(=O)O (stereo not given) | inactive |
| CCNc1nc(NC(C)C)nc(SC)n1 | inactive |
| CC(C)OC(=O)Nc1cccc(Cl)c1 | inactive |
| Cc1cc(-c2cc(C)c(N)c(C)c2)cc(C)c1N | inactive |
| Nc1ccc(Cc2ccc(N)cc2)cc1 | inactive |
| Cc1cc(Cl)ccc1O | inactive |
| O=[N+]([O-])c1ccc(Oc2ccc(Cl)cc2Cl)cc1 | inactive |
| Clc1ccc(Cl)cc1 | inactive |
| CCCCOC(=O)c1ccccc1C(=O)OCCCC | inactive |
| O=C(O)c1ccccn1 | inactive |
| CCCCCCCCCl | inactive |
| CC(C)OC(=O)Nc1ccccc1 | inactive |
| CNC(=O)Oc1ccccc1OC(C)C | inactive |
| COC(=O)NS(=O)(=O)c1ccc(N)cc1 | inactive |
| C=CCO | inactive |
| CC(C)N1C(=O)c2ccccc2NS1(=O)=O | inactive |
| CCCCCCCCCCCC#N | inactive |
| Cc1cccc([N+](=O)[O-])c1 | inactive |
| Cc1ccccc1O | inactive |
| CCCN(CCC)N=O | inactive |
